Bioassay records deposited in PubChem by National Center for Advancing Translational Sciences (NCATS).
In the library only some 2.7% were active in any assay of this set; here they are far more common.
IP6K1 inh = blocks human inositol hexakisphosphate kinase 1. Q92551. IP6K1 kinase, ADP-Glo luminescence, 2 h; hits give low values. activity change, % (series mostly up to about 58 µM). actives 0.81% (n = 140,000). AID 1645851; in the data active means activity change below about -25%
Target sequence (Q92551 whole entry, looked up): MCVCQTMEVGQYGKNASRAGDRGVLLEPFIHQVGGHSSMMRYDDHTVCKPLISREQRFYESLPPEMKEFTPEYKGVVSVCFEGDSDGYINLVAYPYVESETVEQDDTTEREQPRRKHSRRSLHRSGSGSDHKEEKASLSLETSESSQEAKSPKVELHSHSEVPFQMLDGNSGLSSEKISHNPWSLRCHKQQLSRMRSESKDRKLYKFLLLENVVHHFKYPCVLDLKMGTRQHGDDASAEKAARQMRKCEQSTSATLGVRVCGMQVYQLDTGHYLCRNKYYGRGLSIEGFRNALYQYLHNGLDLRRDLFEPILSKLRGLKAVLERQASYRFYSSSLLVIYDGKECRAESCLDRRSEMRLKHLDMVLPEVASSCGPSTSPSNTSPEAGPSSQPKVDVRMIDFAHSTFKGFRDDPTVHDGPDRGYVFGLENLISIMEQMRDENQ
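ADP-Glo luminescence measures ADP made by human IP6K1 during a 2 h RT reaction with ATP/IP6 (mix at 1.3 mM/130 uM); top library doses 57.5 and 19.1 uM final.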
KDM5B inh = KDM5B demethylase inhibition; Q9UGL1; Potency, µM (highest dose often 57.7 µM), hits mostly inhibitors; KDM5B demethylase, FDH-coupled NADH fluorescence (FDH is formaldehyde dehydrogenase); actives 2.6% (n = 220,000); further: nearly all actives have a fitted effect of over 70% in size
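Here, H3K4me3 peptide (12.5 µM in substrate mix) is demethylated by KDM5BΔAP, 200 nM final, after 10 min compound exposure. Formaldehyde product is coupled through FDH (0.25 U/mL in mix) to NADH fluorescence; 30-min ΔRFU feeds dose-response curves.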
IP6K1 inh cnf = human IP6K1 inhibition, confirmatory; shares compounds with IP6K1 inh; recombinant IP6K1 kinase, ADP-Glo luminescence, 2 h; Potency, µM (series often up to 49 µM), usual class: inhibitors; actives 13% (n = 1,200); AID 1645852; further: nearly all actives have a fitted effect of over 65% in size
Numbers stand for hits; - = inactive; ? = inconclusive; . = not tested or not shown. Unless noted, the call rests on the fitted dose curve; in most records, active means well fitted inhibition curve with a large enough effect; inconclusive means small, poorly fitted or top-dose-only effect; inactive means no such curve, though single readings can be large or run the other way.

SMILES	IP6K1 inh	KDM5B inh	IP6K1 inh cnf
O=C(NC1CC1)[C@H]1CN2CCC1C[C@@H]2Cn1cc(CSc2ccccc2)nn1 (stereo partly drawn)	-	-	.
COc1cc2c(cc1OCC1CC1)NC(=O)C21CCN(c2nc(C)cc(C)n2)CC1	-25	-	-
N[C@@H](Cc1ccc(Oc2cc(I)c(O)c(I)c2)c(I)c1)C(=O)O	-54	.	?
CCc1cnc(N2CCC3(CC2)C(=O)Nc2cc(OCC4CC4)c(OC)cc23)nc1	-	?	.
Cc1nc(-c2ccccc2Br)cc([C@H]2CN3CC[C@H]2C[C@@H]3CNC(=O)Nc2ccc(Cl)cc2)n1	-	-	.
COc1cc2c(cc1Oc1ccccc1)NC(=O)C21CCN(c2nc(C)cnc2C)CC1	-32	32µM	?
COc1ccc(CC(=O)N2CCCN(CCn3nc4n(c3=O)CCCC4)CC2)cc1	-	.	.
COc1cc2c(cc1OCc1ccccc1)N([S+](=O)([O-])c1ccccc1C(F)(F)F)CC21CCN(C)CC1	-	-	.
Cc1ccc([N+](=O)[O-])[c]2c1[O][Hg]2	-83	.	1µM
COc1ccc(CC(=O)N2CCN(CCn3nc4n(c3=O)CCCC4)CC2)cc1	-	.	.
COc1ccc(S(=O)(=O)NC[C@H]2C[C@@H]3CCN2C[C@@H]3CN2CCc3ccccc32)cc1	-	-	.
CO/C1=C\C(C)=C\[C@@H](C)[C@@H](O)[C@@H](C)C/C(C)=C/C=C/[C@H](OC)[C@@H]([C@@H](C)[C@@H](O)[C@H](C)[C@@]2(O)C[C@@H](O)[C@H](C)[C@@H](C(C)C)O2)OC1=O	-	.	.
Cc1cccc(NC(=O)N2[C@H]3CC[C@@H]2c2cnc(-c4ccccc4)nc2C3)c1	-	-	.
Cc1ccccc1-c1nn2c(=O)cc(CN3CCN(C(=O)COc4ccccc4Cl)CC3)nc2s1	-	-	.
CC(C)CCN1CCC2(CC1)CC(c1cccnc1)=NO2	-	-	.
Cc1cccc(OCC(=O)N2CCN(Cc3cc(=O)n4nc(-c5ccccc5Cl)sc4n3)CC2)c1	-30	-	-
COc1cc2c(cc1OCC1CC1)NC(=O)C21CCN(C(=O)CCc2cccnc2)CC1	-	-	.
